Compound activity: PubChem BioAssay, National Center for Advancing Translational Sciences (NCATS)
In the library only some 12% were active in any assay of this set; here they are far more common.
G9a inh: qHTS Assay for Inhibitors of Histone Lysine Methyltransferase G9a; Histone-lysine N-methyltransferase EHMT2 (Homo sapiens), Q96KQ7; G9a H3K9 monomethylation, AlphaScreen, 2 h; Potency, µM (top dose mostly 102 µM), without a hit: top-dose activity, negative = inhibition, hits mostly inhibitors; 350,000 compounds, 8.8% hits; further: on the % scale 0 is the no-effect control and ±100 the full control effect; nearly all actives have a fitted effect of over 75% in size
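AlphaScreen detection with an anti-monomethyl H3K9 antibody quantified product after a 2 h room-temperature reaction containing 500 nM biotinylated H3K9 peptide, 20 µM SAM and 20 nM enzyme, which had been preincubated 15 min with compound.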
Sfp PPTase inh: qHTS Assay for Inhibitors of Bacillus subtilis Sfp phosphopantetheinyl transferase (PPTase). 4'-phosphopantetheinyl transferase ffp (Bacillus subtilis), Q9F4F7. Biochemical Sfp PPTase activity, qHTS. Potency, µM, inactives show largest response in the series, negative = inhibition, hits mostly inhibitors. 310,000 compounds, 3.5% hits. AID 1490, 2009;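 further: the enzyme is Sfp with the accession as filed and its product quenches rhodamine fluorescence; 0% = enzyme reaction without inhibitor and -100% = no enzyme wells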
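Reaction rates are the 30-min fluorescence difference (ex 525, em 598 nm) in wells containing 15 nM Sfp, 5 uM rhodamine-CoA and 12.5 uM BHQ-2-YbbR at pH 7.6 with 10 mM MgCl2.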
BAZ2B block: qHTS Assay for Inhibitors of BAZ2B. AID 504333, 2011. 360,000 compounds, 4.4% hits. AlphaScreen BAZ2B-H3K14Ac peptide displacement. Potency, µM (top dose mostly 114 µM), without a hit: at the top dose activity change, negative = inhibition, hits mostly inhibitors. Bromodomain adjacent to zinc finger domain protein 2B (Homo sapiens), Q9UIF8; further: on the % scale 0 is the no-effect control and ±100 the full control effect; nearly all actives have a fitted effect of over 60% in size
Target sequence (Q9UIF8 whole entry, looked up, the tested form may be a part): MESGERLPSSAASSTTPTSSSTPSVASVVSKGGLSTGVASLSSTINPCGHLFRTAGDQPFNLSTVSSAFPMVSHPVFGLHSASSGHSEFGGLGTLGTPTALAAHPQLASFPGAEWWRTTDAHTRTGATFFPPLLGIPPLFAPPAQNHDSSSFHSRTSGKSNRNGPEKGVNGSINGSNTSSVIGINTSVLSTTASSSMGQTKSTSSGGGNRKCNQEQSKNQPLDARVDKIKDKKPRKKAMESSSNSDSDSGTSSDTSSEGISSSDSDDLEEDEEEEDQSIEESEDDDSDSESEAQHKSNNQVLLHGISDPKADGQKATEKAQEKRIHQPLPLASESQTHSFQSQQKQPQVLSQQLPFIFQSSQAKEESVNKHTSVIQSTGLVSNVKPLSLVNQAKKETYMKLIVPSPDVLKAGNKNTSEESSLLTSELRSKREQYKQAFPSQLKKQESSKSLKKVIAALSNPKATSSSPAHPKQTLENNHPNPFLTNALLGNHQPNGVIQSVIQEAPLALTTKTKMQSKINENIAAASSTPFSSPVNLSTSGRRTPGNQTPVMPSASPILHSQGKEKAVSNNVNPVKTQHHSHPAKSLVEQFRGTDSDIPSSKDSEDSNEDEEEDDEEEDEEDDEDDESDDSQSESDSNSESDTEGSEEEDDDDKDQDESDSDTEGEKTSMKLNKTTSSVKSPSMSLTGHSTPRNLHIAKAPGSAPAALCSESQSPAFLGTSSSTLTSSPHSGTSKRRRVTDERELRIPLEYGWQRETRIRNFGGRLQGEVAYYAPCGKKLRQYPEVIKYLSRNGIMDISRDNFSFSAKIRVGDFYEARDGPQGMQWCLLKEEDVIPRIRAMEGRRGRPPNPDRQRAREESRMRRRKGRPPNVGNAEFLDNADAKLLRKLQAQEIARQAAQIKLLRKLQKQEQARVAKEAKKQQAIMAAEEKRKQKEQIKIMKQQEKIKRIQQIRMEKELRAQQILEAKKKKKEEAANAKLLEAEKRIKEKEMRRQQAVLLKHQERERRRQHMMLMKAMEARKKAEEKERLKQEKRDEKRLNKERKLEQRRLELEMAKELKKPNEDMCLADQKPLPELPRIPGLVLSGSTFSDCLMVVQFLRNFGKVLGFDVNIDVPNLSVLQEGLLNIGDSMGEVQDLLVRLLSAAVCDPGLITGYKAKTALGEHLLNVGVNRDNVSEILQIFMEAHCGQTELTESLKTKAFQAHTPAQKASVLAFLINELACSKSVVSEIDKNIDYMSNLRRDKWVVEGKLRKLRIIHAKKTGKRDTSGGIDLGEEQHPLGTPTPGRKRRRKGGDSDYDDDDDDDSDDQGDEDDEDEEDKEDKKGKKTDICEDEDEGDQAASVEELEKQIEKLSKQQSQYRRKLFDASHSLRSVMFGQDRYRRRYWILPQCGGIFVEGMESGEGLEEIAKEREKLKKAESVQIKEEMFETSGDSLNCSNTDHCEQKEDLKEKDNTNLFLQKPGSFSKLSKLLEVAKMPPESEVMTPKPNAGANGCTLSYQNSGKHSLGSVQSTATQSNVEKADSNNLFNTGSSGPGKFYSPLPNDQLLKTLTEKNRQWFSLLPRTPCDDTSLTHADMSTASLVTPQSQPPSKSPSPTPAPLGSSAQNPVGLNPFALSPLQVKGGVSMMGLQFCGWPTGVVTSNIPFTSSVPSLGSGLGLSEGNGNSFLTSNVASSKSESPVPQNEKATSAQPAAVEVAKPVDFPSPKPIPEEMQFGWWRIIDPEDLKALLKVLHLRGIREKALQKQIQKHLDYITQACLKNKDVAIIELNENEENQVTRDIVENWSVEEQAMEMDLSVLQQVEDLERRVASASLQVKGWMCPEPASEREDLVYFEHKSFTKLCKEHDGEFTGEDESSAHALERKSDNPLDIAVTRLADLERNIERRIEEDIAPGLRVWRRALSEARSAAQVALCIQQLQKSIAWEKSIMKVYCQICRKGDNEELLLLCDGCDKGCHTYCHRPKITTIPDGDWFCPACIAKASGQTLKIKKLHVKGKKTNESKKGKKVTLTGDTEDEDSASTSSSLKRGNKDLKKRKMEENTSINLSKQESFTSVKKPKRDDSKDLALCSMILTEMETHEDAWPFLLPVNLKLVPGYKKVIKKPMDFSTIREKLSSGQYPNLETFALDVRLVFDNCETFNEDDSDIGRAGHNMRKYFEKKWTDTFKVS
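Compounds, titrated to a top concentration of 110 uM, were incubated 30 min at room temperature with preformed BAZ2B/acetyl-K14 H3 peptide complex (50 nM each). Proximity signal was measured by AlphaScreen after 20 min with beads.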
L3MBTL1 inh: qHTS Assay for the Inhibitors of L3MBTL1. AlphaScreen L3MBTL1–H3K9me1 peptide binding. Potency, µM (titrated, usually from 57.1 µM), for inactives: at the top dose activity, negative = inhibition, hits mostly inhibitors. 230,000 compounds, 0.66% hits; further: on the % scale 0 is the no-effect control and ±100 the full control effect; nearly all actives have a fitted effect of over 60% in size
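AlphaScreen assay: L3MBTL1 (50 nM final) was preincubated 30 min at room temperature with biotinylated H3(1-15)K9me1 peptide (75 nM final), then 30 min with library compounds; streptavidin donor and nickel chelate acceptor beads (10 ug/mL final) added, 30 min dark.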
JMJD2A Tudor: qHTS Assay for Inhibitors of JMJD2A-Tudor Domain; Lysine-specific demethylase 4A (Homo sapiens), O75164; AlphaScreen JMJD2A-Tudor / H3K4me3 peptide binding; Potency, µM (top dose mostly 114 µM), inactives show at the top dose activity change, negative = inhibition, hits mostly inhibitors; 390,000 compounds, 4.4% hits; further: on the % scale 0 is the no-effect control and ±100 the full control effect; nearly all actives have a fitted effect of over 50% in size
HP1b chromo inh: HTS for Inhibitors of HP1-beta Chromodomain Interactions with Methylated Histone Tails | AlphaScreen HP1-beta / biotin-H3K9me3 peptide binding | 390,000 compounds, 0.56% hits | Potency, µM (highest dose often 114 µM), for inactives: at the highest dose activity change, negative = inhibition, hits mostly inhibitors | Chromobox protein homolog 1 (Homo sapiens), P83916; further: nearly all actives have a fitted effect of over 70% in size
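AlphaScreen: HP1-beta (50 nM) preformed 30 min with biotin-H3(1-18)K9me3 peptide (50 nM) in PBS pH 7.4, 0.01% Tween-20. Compound added for 30 min at RT, then streptavidin donor/nickel chelate acceptor beads (10 ug/mL) for 30 min.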
* hit, by the source's call; ? = inconclusive; · = no result shown; [ ] = remark or other dose. The call rests on the fitted dose curve; in most records, active means well fitted curve in the direction sought with a large enough effect; inconclusive means small, poorly fitted or top-dose-only effect, or another doubt; inactive means no such curve, though single readings can be large; an effect the other way counts as inactive or inconclusive. Potency means the concentration at half of the fitted maximal effect.

SMILES | G9a inh | Sfp PPTase inh | BAZ2B block | L3MBTL1 inh | JMJD2A Tudor | HP1b chromo inh
O=C(CSc1nc2ccc([N+](=O)[O-])cc2[nH]1)NC1CCCCCC1 | 45µM* | 23% | 2% | 4% | -31% | -2%
c1ccc(Nc2cccc(Nc3ccccc3)c2)cc1 | 16µM* | 13% | 13µM* | -11% | 32µM* | 40µM*
CCOC(=O)c1sc2nc(CSc3ccccc3)nc(N3CCC(C(N)=O)CC3)c2c1C | -38% | ? | -38% | ? | -36% | -5%
Cc1ccc(-n2ncc(C(=O)NC3CCCC3)c2C2CCN(C(=O)OC(C)(C)C)CC2)c(C)c1 | -27%[59 µM] | · | 0%[57.1 µM] | · | -27% | -12%
COc1cc(CNC(C)c2ccccc2)cc(Br)c1OCc1ccccc1 (stereo not given) | 20% | ? | 45% | 22% | 80% | 119%
CC(C)CCNC(=O)CC1Nc2c3ccccc3nc(=S)n2C1=O (stereo not given) | 56µM* | -16% | -31% | · | 11% | 38%
O=S(=O)(Nc1ccc(O)c(CN2CCCCC2)c1)c1ccccc1 | 45µM* | -7% | -4% | 5% | -6% | 15%
CN(C)c1ccc(N=Nc2ccccc2C(=O)OCC(=O)N2CCCC2)cc1 | 25µM* | -8% | 40µM* | -17% | 56µM* | ?
CCN(Cc1ccncc1)C(=S)NCc1ccccc1 | 50µM* | -6% | -2% | 1% | -2% | 7%
Cc1cc(-c2sccc2C)nc(-n2cccc2)n1 | 1%[12.7 µM] | -17% | 32% | 11% | 50% | 89%
COc1cc(CNc2ccc3[nH]c(=O)[nH]c3c2)ccc1OCc1ccccc1 | 32µM* | -14% | ? | -3% | -30% | 5%
CCOc1ccc(NC(=O)Cn2nc(C(N)=O)c3ccccc3c2=O)cc1S(=O)(=O)N1CCCC1 | -110%[12.7 µM] | · | -34% | 0% | -14% | 19%
CC1=NN(c2ccccc2)C(=O)C1C=Nc1ccc(N(C)C)cc1 (stereo not given) | · | ? | 35µM* | ? | 45µM* | ?
Cc1ccc(Cl)cc1NS(=O)(=O)c1cc2c(cc1Cl)CCC(=O)N2 | · | · | · | · | -18% | ·
COc1ccc(CC(=O)NCC(=O)N/N=C/c2ccco2)cc1 | 0%[59 µM] | 15% | -4% | -16% | -1% | 42%
CCCn1c(O)c(N=Nc2ccc3ccccc3n2)c2ccccc21 | 32%[59 µM] | -3% | 6% | -10% | -5% | 40%
CCCCCCCCCCN1CCOCCOCCN(CCCCCCCCCC)CCOCCOCC1 | · | 15% | · | · | · | ·
CN(C)/C=C1\NC(=S)N(c2ccccc2)C1=O | 7.9µM* | 50µM* | -16% | 5% | 35µM* | -26%
Cc1ccc(N(Cc2cc3ccccc3[nH]c2=O)C(=O)c2ccco2)c(C)c1 | -9%[12.7 µM] | -9% | -12% | · | -28% | 1%
Cc1ccc(C)c(C(=O)COC(=O)CNS(=O)(=O)c2ccccc2)c1 | 71µM* | 5% | 4% | · | -14% | 1%
CCn1c2ccccc2c2cc(NC(=O)COC(=O)Cc3cn4ccsc4n3)ccc21 | -1% | 2% | 5% | -3% | 35µM* | 1%
O=C(COc1ccc(Br)cc1)NNC(=S)NCc1ccccc1 | ? | 23% | -6% | · | -33% | 9%
CCNCc1cc(Cl)c(OCc2ccccc2)c(OCC)c1 | -43% | -9% | -30% | 2% | -6% | 35%
